{
  "source": "the supplement of paper PMC10646978",
  "note": "± gives the standard deviation.",
  "data": [
    {"system": "RAW-Dual (murine macrophage reporter line)", "test": "IRF reporter (Lucia luciferase) activity fold change vs agonist alone; higher = enhanced IRF activity", "settings": "modulator concentration 10 µM; agonist: LPS 0.1 ug/mL", "in_short": "(§1)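 RAW-Dual murine macrophage reporter cells were plated at 50 000 per well in 384-well plates, pin-transferred compound to 10 μM final, and pre-incubated for 1 hour at 37 °C before a PRR agonist was added and the cells incubated overnight. NF-κB activity was read from supernatant SEAP with QUANTI-Blue at 620 nm absorbance, and IRF activity from Lucia luciferase with QUANTI-Luc by luminescence. Each signal was expressed as fold change by dividing by the mean agonist-only control on the same plate. Two replicate plates were averaged, with errors obtained by propagation.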", "values": [
      {"compound": "COc1c(Cl)ccc(Cl)c1C(=O)NCc1ccccc1", "IRF reporter": "1.25 ± 0.14"},
      {"compound": "CC(C)N(C)CCOC(=O)C(C)(c1ccccc1)c1ccccc1", "IRF reporter": "1.09 ± 0.12"},
      {"compound": "COCC(C)(CNS(=O)(=O)c1ccccc1Br)OC", "note": "(configuration not stated)", "IRF reporter": "1.07 ± 0.11"},
      {"compound": "CC(=O)c1ccc(NC(=O)CSc2ccc(-c3ccc4c(c3)OCO4)nn2)cc1", "IRF reporter": "1.02 ± 0.2"},
      {"compound": "COc1ccc(CCN(C)CCCC(C#N)(c2ccc(OC)c(OC)c2)C(C)C)cc1OC.Cl", "note": "(configuration not stated)", "IRF reporter": "1.32 ± 0.26"}
    ]},
    {"system": "RAW-Dual (murine macrophage reporter line)", "test": "IRF reporter (Lucia luciferase) activity fold change vs agonist alone; higher = enhanced IRF activity", "settings": "modulator concentration 10 µM; agonist: MPLA […]", "in_short": "as §1", "values": [
      {"compound": "COCCCNC(=O)C1CCCN(c2ccc(Sc3ccc(Br)cc3)nn2)C1", "note": "(configuration not stated)", "IRF reporter": "0.779 ± 0.2"},
      {"compound": "O=C(c1ccc(F)cc1)N(C1CCCCC1)C1CCCCC1", "IRF reporter": "1.4 ± 0.22"},
      {"compound": "CCCc1nc2c(C)cc(-c3nc4ccccc4n3C)cc2n1Cc1ccc(-c2ccccc2C(=O)O)cc1", "IRF reporter": "1.06 ± 0.11"},
      {"compound": "Cc1ccc(NC(=O)C(C#N)=Cc2ccc(-c3cccc([N+](=O)[O-])c3)o2)cc1", "IRF reporter": "1.18 ± 0.14"},
      {"compound": "COc1ccc(N(CC(=O)Nc2ccccc2C(F)(F)F)S(C)(=O)=O)cc1", "IRF reporter": "0.962 ± 0.13"},
      {"compound": "COc1ccccc1S(=O)(=O)N1CC(Oc2nc3c(C(F)(F)F)cccc3s2)C1", "IRF reporter": "1.5 ± 0.4"},
      {"compound": "COC(=O)C1=C(C)NC(C)=C(C(=O)OCC(C)C)C1c1ccccc1[N+](=O)[O-]", "note": "(configuration not stated)", "IRF reporter": "0.562 ± 0.052"},
      {"compound": "Fc1ccc(Nc2nc(NN=Cc3ccccc3F)nc(N3CCCCC3)n2)cc1", "IRF reporter": "1.74 ± 0.28"},
      {"compound": "COc1ccc(S(=O)(=O)Nc2ccc(Oc3ccccc3)cc2)cc1", "IRF reporter": "1.21 ± 0.2"},
      {"compound": "Br.CN(C)CCCC1(c2ccc(F)cc2)OCc2cc(C#N)ccc21", "note": "(configuration not stated)", "IRF reporter": "1.39 ± 0.24"},
      {"compound": "COc1cccc(N2C(=O)CN(Cc3ccccc3)C3CS(=O)(=O)CC32)c1", "note": "(configuration not stated)", "IRF reporter": "0.216 ± 0.075"},
      {"compound": "O=C(O)CC(C(=O)O)N1C(=O)C(=C2C(=O)Nc3ccc(Br)cc32)SC1=S", "note": "(configuration not stated)", "IRF reporter": "1.59 ± 0.4"}
    ]}
  ]
}
